For 7 molecules, activation results are on record in PubChem BioAssay AID504915 (The Scripps Research Institute Molecular Screening Center, 2011).

Structures are written as SMILES. The list shows a part of the results. Values without a mark were called inactive. Activity calls are given as the source filed them. No stated cut-off is given here; in the data, active means activation above about 17%; inactive means the rest.

Chain of 5-hydroxytryptamine receptor 5A (Homo sapiens) (P47898 whole entry, looked up): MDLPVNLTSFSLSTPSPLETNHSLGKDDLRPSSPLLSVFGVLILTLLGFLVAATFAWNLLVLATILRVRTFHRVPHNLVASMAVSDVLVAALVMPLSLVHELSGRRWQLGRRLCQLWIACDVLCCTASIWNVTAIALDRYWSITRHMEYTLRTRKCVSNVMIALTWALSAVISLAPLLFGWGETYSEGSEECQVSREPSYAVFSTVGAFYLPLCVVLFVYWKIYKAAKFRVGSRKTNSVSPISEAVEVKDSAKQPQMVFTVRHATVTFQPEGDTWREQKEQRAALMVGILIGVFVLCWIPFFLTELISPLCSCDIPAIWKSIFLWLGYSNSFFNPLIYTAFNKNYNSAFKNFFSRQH

This test has as its target 5-hydroxytryptamine receptor 5A (Homo sapiens) (UniProt P47898). Description: HTR5A agonists, retest of hits, confirmation, cell-based, luminescence (AID 504915).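 Further: 0% = cells with vehicle only and 100% = full reference agonist response.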 The conditions noted are these: HTR5A agonist cell assay, at 9.3 µM, active compounds read high.
Turning to `Cc1c(C(=O)OCC(=O)N(CCC#N)c2ccccc2)oc2c1ccc1ccccc12`, the activation is 61.4% (active).
Take `COC(=O)c1cc(C(=O)OCC(=O)Nc2cc(C)on2)cc([N+](=O)[O-])c1`: the activation was 1.23%.
Next, `COc1ccccc1S(=O)(=O)NCc1ccc(C(=O)N(C)Cc2ccc(F)cc2)cc1`: -2.33%; `COc1c(Cl)cc(C(=O)Nc2ccc(Cl)cn2)cc1Cl`: 4.5%; `COc1cc2c(-c3ccc4c(c3)OCO4)c(-c3ccsc3)oc(=O)c2cc1OC`: -0.88%.
Regarding `CN(c1ccccc1)S(=O)(=O)c1cc(C(=O)N2CCN(c3ncccn3)CC2)ccc1Cl`, the activation was -3.34%.
For `Cc1c(C(=O)OCC(=O)N2CCCC2=O)oc2ccccc12` the value was 3.43%.
